PubChem BioAssay AID1159580 (chemical genetic matrix, 2015)
Among all 5,500 compounds or so, about 2,000 (36%) were called active. Another 18% or so got no clear call; they are omitted. No stated cut-off is given here; in the data, active means normalized growth mostly below about 0.91 (no sharp cut-off); inconclusive means no clear call, values can overlap the other calls; inactive means mostly above about 0.92. Some of the results follow.

Assay: chemical genetic growth profiling, strain panel (AID 1159580);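 further: tested at 20 µM; growth read once vehicle control cultures reached saturation at 30 °C; 1 = growth at the plate median or of vehicle wells; lower values mean less growth of the strain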
Conditions: growth OD
[1] = S. cerevisiae deletion strains, locus YAL013W, strain DEP1, hits give low values
[2] = S. cerevisiae deletion strains, locus YBR229C, strain ROT2, hits give low values
[3] = S. cerevisiae deletion strains, locus YDL101C, strain DUN1, hits give low values
[4] = S. cerevisiae deletion strains, locus YDR150W, strain NUM1, hits give low values
[5] = S. cerevisiae deletion strains, locus YEL061C, strain CIN8, hits give low values
[6] = S. cerevisiae deletion strains, locus YGR078C, strain PAC10, hits give low values
[7] = S. cerevisiae deletion strains, locus YHR030C, strain SLT2, hits give low values
[8] = S. cerevisiae deletion strains, locus YJR043C, strain POL32, hits give low values
[9] = S. cerevisiae deletion strains, locus YJR075W, strain HOC1, hits give low values
[10] = S. cerevisiae deletion strains, locus YLR039C, strain RIC1, hits give low values
[11] = S. cerevisiae deletion strains, locus YLR262C, strain YPT6, hits give low values
[12] = S. cerevisiae deletion strains, locus YMR263W, strain SAP30, hits give low values
[13] = S. cerevisiae deletion strains, locus YNL153C, strain GIM3, hits give low values
[14] = S. cerevisiae deletion strains, locus YNL322C, strain KRE1, hits give low values
[15] = S. cerevisiae deletion strains, locus YOL006C, strain TOP1, hits give low values
[16] = S. cerevisiae deletion strains, locus YPL055C, strain LGE1, hits give low values
[17] = S. cerevisiae deletion strains, locus YPL241C, strain CIN2, hits give low values
[18] = S. cerevisiae strains, strain wild type, hits give low values

Measured: normalized growth

CSc1nc(N)nc(N2CCCCC2)n1
inactive: [1] 1 | [2] 1 | [3] 1 | [4] 0.982 | [5] 1 | [6] 1 | [7] 0.951 | S. cerevisiae deletion strains, locus YHR087W, strain rtc3, hits give low values 1 | [8] 1 | [9] 1 | [10] 1.01 | S. cerevisiae deletion strains, locus YLR058C, strain SHM2 (second series), hits give low values 1.02 | S. cerevisiae deletion strains, locus YLR085C, strain ARP6, hits give low values 0.936 | [11] 1.02 | S. cerevisiae deletion strains, locus YML094W, strain GIM5, hits give low values 0.944 | S. cerevisiae deletion strains, locus YMR219W, strain ESC1, hits give low values 1.01 | [12] 1.02 | [13] 0.99 | S. cerevisiae deletion strains, locus YNL298W, strain CLA4 (second series), hits give low values 1.02 | [14] 1 | S. cerevisiae deletion strains, locus YNR030W, strain Alg12, hits give low values 1.01 | [15] 0.812 | [16] 0.939 | [17] 0.935 | S. cerevisiae deletion strains, locus YPR135W, strain CTF4, hits give low values 0.946 | [18] 1.01

CNC(=O)[C@H]1O[C@@H](n2cnc3c(NCc4ccc(N)cc4)ncnc32)C(O)[C@H]1O (stereo not given in full)
inactive: [1] 0.978 | S. cerevisiae deletion strains, locus YAL040C, strain CLN3, hits give low values 0.991 | S. cerevisiae deletion strains, locus YER002W, strain NOP16, hits give low values 1.02 | [6] 0.986 | S. cerevisiae deletion strains, locus YNL175C, strain NOP13, hits give low values 1.02 | S. cerevisiae deletion strains, locus YNL197C, strain WHI3, hits give low values 1.01 | S. cerevisiae deletion strains, locus YNL224C, strain SQS1, hits give low values 1.02 | S. cerevisiae deletion strains, locus YOR083W, strain WHI5 (second series), hits give low values 0.995

NCC1OC(OC2C(CO)OC(OC3C(O)C(N)CC(N)C3OC3OC(CO)C(O)CC3N)C2O)C(N)C(O)C1OC1OC(CO)C(O)C(O)C1O (stereo not given)
inactive: [1] 0.997 | S. cerevisiae deletion strains, locus YBR021W, strain FUR4, hits give low values 1.17 | [2] 0.999 | S. cerevisiae deletion strains, locus YCL029C, strain bik1, hits give low values 0.977 | S. cerevisiae deletion strains, locus YDL035C, strain GPR1, hits give low values 0.996 | S. cerevisiae deletion strains, locus YDL074C, strain BRE1, hits give low values 0.993 | [3] 0.992 | S. cerevisiae deletion strains, locus YDL134C, strain PPH21, hits give low values 1.01 | S. cerevisiae deletion strains, locus YDL185W, strain tfp1, hits give low values 0.958 | S. cerevisiae deletion strains, locus YDL192W, strain arf1, hits give low values 0.984 | S. cerevisiae deletion strains, locus YDR101C, strain arx1, hits give low values 0.978 | [4] 0.991 | S. cerevisiae deletion strains, locus YDR162C, strain NBP2, hits give low values 0.992 | S. cerevisiae deletion strains, locus YDR318W, strain mcm21, hits give low values 0.997 | S. cerevisiae deletion strains, locus YDR388W, hits give low values 0.998 | S. cerevisiae deletion strains, locus YDR502C, strain sam2, hits give low values 0.988 | [5] 0.995 | S. cerevisiae deletion strains, locus YER110C, hits give low values 0.986 | S. cerevisiae deletion strains, locus YER155C, strain BEM2, hits give low values 0.995 | S. cerevisiae deletion strains, locus YER167W, strain BCK2, hits give low values 0.997 | S. cerevisiae deletion strains, locus YGL078C, strain dbp3, hits give low values 0.997 | S. cerevisiae deletion strains, locus YGL086W, strain mad1, hits give low values 1.01 | S. cerevisiae deletion strains, locus YGL248W, strain PDE1, hits give low values 0.996 | [6] 0.974 | S. cerevisiae deletion strains, locus YGR135W, strain pre9, hits give low values 0.993 | S. cerevisiae deletion strains, locus YGR229C, strain SMI1, hits give low values 0.991 | S. cerevisiae deletion strains, locus YGR252W, strain gcn5, hits give low values 1.18 | [7] 0.993 | S. cerevisiae deletion strains, locus YHR079C, strain IRE1 (second series), hits give low values 0.986 | S. cerevisiae deletion strains, locus YHR094C, strain hxt1, hits give low values 0.975 | S. cerevisiae deletion strains, locus YHR129C, strain ARP1, hits give low values 0.988 | S. cerevisiae deletion strains, locus YHR200W, strain rpn10, hits give low values 0.993 | S. cerevisiae deletion strains, locus YIL066C, strain RNR3, hits give low values 0.987 | S. cerevisiae deletion strains, locus YIL073C, strain SPO22, hits give low values 0.899 | S. cerevisiae deletion strains, locus YIL125W, strain kgd1, hits give low values 0.995 | S. cerevisiae deletion strains, locus YIR030C, strain dcg1, hits give low values 0.988 | S. cerevisiae deletion strains, locus YJL095W, strain BCK1, hits give low values 0.982 | S. cerevisiae deletion strains, locus YJL134W, strain LCB3, hits give low values 0.992 | S. cerevisiae deletion strains, locus YJL168C, strain set2, hits give low values 0.986 | S. cerevisiae deletion strains, locus YJL187C, strain SWE1 (second series), hits give low values 0.988 | [8] 0.992 | [9] 0.98 | S. cerevisiae deletion strains, locus YKL009W, strain mrt4, hits give low values 0.976 | S. cerevisiae deletion strains, locus YKL068W, hits give low values 0.978 | S. cerevisiae deletion strains, locus YKL085W, strain MDH1 (second series), hits give low values 0.983 | S. cerevisiae deletion strains, locus YKL085W, strain MDH1, hits give low values 0.983 | S. cerevisiae deletion strains, locus YKL190W, strain CNB1, hits give low values 0.995 | S. cerevisiae deletion strains, locus YKR001C, strain vps1, hits give low values 0.991 | [10] 0.944 | S. cerevisiae deletion strains, locus YLR058C, strain SHM2, hits give low values 0.999 | S. cerevisiae deletion strains, locus YLR102C, strain apc9, hits give low values 0.997 | [11] 0.916 | S. cerevisiae deletion strains, locus YLR268W, strain sec22, hits give low values 0.962 | S. cerevisiae deletion strains, locus YLR330W, strain CHS5, hits give low values 0.985 | S. cerevisiae deletion strains, locus YLR342W, strain FKS1 (second series), hits give low values 1.07 | S. cerevisiae deletion strains, locus YLR371W, strain rom2, hits give low values 0.986 | S. cerevisiae deletion strains, locus YLR418C, strain cdc73, hits give low values 1 | S. cerevisiae deletion strains, locus YML016C, strain PPZ1, hits give low values 1.01 | S. cerevisiae deletion strains, locus YML032C, strain rad52, hits give low values 0.981 | S. cerevisiae deletion strains, locus YML124C, strain tub3, hits give low values 1.01 | S. cerevisiae deletion strains, locus YMR078C, strain ctf18, hits give low values 0.993 | S. cerevisiae deletion strains, locus YMR223W, strain ubp8, hits give low values 1.03 | [12] 0.985 | S. cerevisiae deletion strains, locus YMR307W, strain GAS1, hits give low values 1.11 | S. cerevisiae deletion strains, locus YNL067W, strain RPL9B, hits give low values 0.976 | S. cerevisiae deletion strains, locus YNL128W, strain TEP1, hits give low values 0.994 | [13] 0.988 | S. cerevisiae deletion strains, locus YNL233W, strain BNI4, hits give low values 1 | S. cerevisiae deletion strains, locus YNL250W, strain rad50, hits give low values 1 | S. cerevisiae deletion strains, locus YNL271C, strain bni1, hits give low values 0.985 | S. cerevisiae deletion strains, locus YNL298W, strain CLA4, hits give low values 0.984 | S. cerevisiae deletion strains, locus YNL307C, strain MCK1, hits give low values 1 | [14] 0.995 | S. cerevisiae deletion strains, locus YNR052C, strain pop2, hits give low values 0.991 | [15] 0.948 | S. cerevisiae deletion strains, locus YOL012C, strain htz1 1.18 | S. cerevisiae deletion strains, locus YOL147C, strain pex11, hits give low values 0.998 | S. cerevisiae deletion strains, locus YOR061W, strain CKA2, hits give low values 0.997 | S. cerevisiae deletion strains, locus YOR069W, strain VPS5, hits give low values 1 | S. cerevisiae deletion strains, locus YOR136W, strain idh2, hits give low values 0.986 | S. cerevisiae deletion strains, locus YOR144C, strain elg1, hits give low values 0.985 | S. cerevisiae deletion strains, locus YOR184W, strain ser1, hits give low values 0.97 | S. cerevisiae deletion strains, locus YOR316C, strain cot1, hits give low values 0.965 | [16] 0.966 | [17] 0.997 | S. cerevisiae deletion strains, locus YPR119W, strain clb2, hits give low values 0.999 | S. cerevisiae deletion strains, locus YPR141C, strain kar3, hits give low values 0.985 | S. cerevisiae deletion strains, locus YPR163C, strain tif3, hits give low values 0.983 | S. cerevisiae deletion strains, locus YPR167C, strain met16, hits give low values 0.981 | S. cerevisiae deletion strains, strain wtn01, hits give low values 0.954 | [18] 1
